High-throughput results deposited in PubChem by National Center for Advancing Translational Sciences (NCATS).
This is a sample that favours compounds with a hit; in the whole collection about 7.1% have one here.
MCF10A rereplic: DNA re-replication induction in MCF 10a cells; actives 2.9% (n = 350,000); Potency, µM (highest dose often 46.1 µM), inactives show at the highest dose activity, positive = re-replication, most hits filed as activators; MCF 10A DNA re-replication, Hoechst nuclear intensity, 48 h; also: potency is read from the fitted curve at half-maximal effect; % of control where 0% means no effect; nearly all actives have a fitted effect of over 50% in size
ATXN viability: cell viability loss in ATXN counter-screen; Potency, µM (doses to about 56.7 µM), hits mostly cytotoxic; actives 0.49% (n = 400,000); S2 cells (HEK-293 line with an ATXN2-luciferase reporter) viability, CellTiter-Fluor protease fluorescence, 24 h; also: potency is read from the fitted curve at half-maximal effect; nearly all actives have a fitted effect of over 40% in size
ATXN2 expr inh: inhibitors of ATXN2 expression | AID 1745845 | actives 0.72% (n = 360,000) | HEK-293 ATXN2-luciferase reporter, luminescence, 24 h | Potency, µM (top dose mostly 57 µM), inactives show at the highest dose activity change, negative = inhibition, most hits filed as inhibitors; also: potency is read from the fitted curve at half-maximal effect; % is scaled to controls: 0 for no effect and ±100 for the full control effect; nearly all actives have a fitted effect of over 55% in size
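ATXN2-luciferase reporter cells (luciferase flanked by upstream and downstream ATXN2 gene portions) were treated 24 h at 37 °C with compounds at up to 57 uM. SteadyGlo luminescence gave expression; GF-AFC fluorescence gave viability.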
IL1B secr inh: blocks inflammasome-driven IL-1 beta release; THP-1 LPS/ATP IL-1B secretion, AlphaLISA, 16 h; stronger effect = lower value; activity change, % at 57.5 µM; actives 4.7% (n = 360,000); in the data active = activity change below about -50%; inconclusive = mostly about -30% to -49%; also: % is scaled to controls: 0 for no effect and ±100 for the full control effect
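THP-1 cells pretreated 1 hr with compounds (up to 57.5 uM final), then stimulated with LPS (250 ng/mL final) plus ATP (1.25 mM final); secreted IL-1B measured by AlphaLISA after 16 hr, decreased signal indicating inhibition.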
SW480 rereplic: induces DNA re-replication in SW480 colon adenocarcinoma cells; Potency, µM (titrated, usually from 46.1 µM), for the others: at the highest dose re-replication activation, hits mostly activators; SW480 DNA re-replication, Hoechst DNA content imaging, 48 h; actives 1.8% (n = 340,000); also: potency is read from the fitted curve at half-maximal effect; % of control where 0% means no effect; nearly all actives have a fitted effect of over 55% in size
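SW480 cells exposed to compounds for 48 hr at 37 C, 5% CO2, then Hoechst-stained 40 min. Nuclear DNA content imaged by fluorescence scanning (405 nm excitation, 500-530 nm emission); re-replication scored as increased high-intensity nuclei.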
PINK1 expr mod: changes PINK1 expression; PINK1 immunofluorescence, high-content cytometry, 24 h; actives 0.2% (n = 410,000); Potency, µM (doses to about 76.6 µM), without a hit: at the highest dose activation (PINK1 increase), usual class: activators; active = well fitted activation curve with a large enough effect; inconclusive = small, poorly fitted or top-dose-only effect; cell line not stated here; also: potency is read from the fitted curve at half-maximal effect; % of control where 0% means no effect; nearly all actives have a fitted effect of over 65% in size
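A stable cell line was treated with compounds at 5 concentrations for 24 hours, with CCCP as control. PINK1 levels and mitochondrial localization were measured by immunofluorescence with mitochondrial, cell and nuclear markers after fixation, read by laser-scanning cytometry.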
* = called active by the depositor; i = inactive; ? = inconclusive; / = no result shown; ! = not confirmed by another sample; [ ] = dose if it differs, or a comment. Unless noted, calls follow the shape of the dose curve; as a rule, active = well fitted curve in the direction sought with a large enough effect; inconclusive = small, poorly fitted or top-dose-only effect, or another doubt; inactive = no such curve, though single readings can be large; an effect the other way counts as inactive or inconclusive.

SMILES | MCF10A rereplic | ATXN viability | ATXN2 expr inh | IL1B secr inh | SW480 rereplic | PINK1 expr mod
Cc1ccc(OCCN2CCC2(C)C(=O)Nc2ccc3c(c2)OCCO3)cc1 (stereo unspecified) | / | ? | -8% | -110* | / | -1%
COc1ccc2c(C)c(CC(=O)N3CCN(C(=O)C4COc5ccccc5O4)CC3)c(=O)oc2c1C (stereo unspecified) | ? | i | -3% | ? | 16µM* | 5%
CCC(=O)Nc1cc2nn(-c3ccc(OC)cc3)nc2cc1C | 2% | i | ? | -24 | -1% | 15%[38.3 µM]
Cc1ccc(Oc2c(C(N)=O)cc([N+](=O)[O-])cc2[N+](=O)[O-])cc1 | ? | ? | ? | -85* | ? | -3%
Cc1ccc(N2C(=O)C3C(C2=O)C(C(=O)c2ccc(Cl)cc2)N2CCCC32)cc1 (stereo unspecified) | -13% | i | 1% | 23 | -3% | -1%
COC(=O)C1CCN(Cc2ccc3c(c2)CN(C(=O)c2cc4ccccc4n2C)CCO3)CC1 | / | i | / | / | / | 0%
COc1ccc(-c2onc(C)c2C)cc1S(=O)(=O)N1CCN(c2cc(C)ccc2C)CC1 | / | / | / | / | / | 0%
COc1ccc(S(=O)(=O)Nc2ccc(C)cc2)cc1N(C)S(=O)(=O)c1ccc(Cl)cc1 | 2% | ? | ? | -60* | ? | /
O=C(O)c1cccc(NC(=S)NC(NC(=O)c2cccc([N+](=O)[O-])c2)C(Cl)(Cl)Cl)c1 (stereo unspecified) | -1% | i | / | 8 | -16% | 1%
COc1ccccc1OCC(=O)N(Cc1ccco1)Cc1ccccc1F | / | / | / | / | / | -1%
Nc1ncnc2c1nc(Sc1ccc(Cl)cc1)n2[C@H]1OC2COP(=O)(O)O[C@H]2[C@@H]1O (stereo partly specified) | / | / | / | / | / | 1%
Cc1ccn2c(NCc3ccccc3)c(-c3cccs3)nc2c1 | ? | / | -2% | 0 | 0% | -1%
CC1CCN(C(=O)Cn2cc(SCc3ccccc3)c3ccccc32)CC1 | / | / | / | / | / | 5%
COc1cccc(NC(=O)Nc2nc(SC)ns2)c1 | 4% | i | 42% | -98* | ? | ?
Nc1nc(Nc2ccccc2)sc1C(=O)c1ccccc1 | ? | i | 11% | / | ? | -2%
Cn1c(SCC(=O)N(C2CCCCC2)C2CCCCC2)nnc1-c1cccs1 | 13µM* | ? | -24% | -5 | ? | 2%[38.3 µM]
COc1ccc(C(CNC(=O)c2ccc(-c3ccccc3Cl)o2)N2CCOCC2)cc1 (stereo unspecified) | ? | i | -1% | -76* | 10% | 11%
COc1cccc(CNC(=O)c2ccc(NC(=O)N3CCCCc4ccccc43)cc2)c1 | / | i | 8% | / | / | -2%
O=C(/C=C/c1ccc(-c2ccccc2)o1)c1ccccc1 | ? | i | 32% | -99* | 3% | 17%
CC1(C)CC(=O)C=C(Nc2ccc(Br)cc2F)C1 | -1% | i | -13% | -81* | -3% | 0%
CC(C)OC(=O)c1c(NC(=O)c2ccco2)sc2c1CCCCC2 | 16µM* | i | 45% | -13 | -6% | 24%
Cc1ccc(NC(=O)c2cc3c([nH]c2=O)CC(C)(C)CC3=O)cc1 | / | / | / | / | / | 1%
COc1ccc(N2CCN(C(c3ccccc3)c3sc4nc(-c5ccco5)nn4c3O)CC2)cc1 (stereo unspecified) | / | / | / | / | / | 0%
Brc1ccc(Nc2c3c(nc4nncn24)CCC3)cc1 | / | / | / | / | / | -1%
c1ccc2c(c1)oc1c(Nc3ccc(CN4CCOCC4)cc3)ncnc12 | 16µM* | ? | ? | ? | 9% | -2%
SMILES | MCF10A rereplic | ATXN viability | ATXN2 expr inh | IL1B secr inh | SW480 rereplic | PINK1 expr mod
Cc1cccc2c1NC1(CCCC1)CC2C (stereo unspecified) | ? | i | / | 14 | 2% | 45µM*
CC(C)c1ccc(/C=N/NC(=O)c2ccccc2Cl)cc1 | 5.8µM* | ? | -15% | -4 | 13µM* | 4%
Cc1ccc(OC(C)C(=O)OCC(=O)Nc2sccc2C(N)=O)cc1 (stereo unspecified) | ? | i | 2% | 21 | ? | 0%
Cn1nc(-c2ccccc2)c(CSc2ccccc2Cl)c1Cl | 7.3µM* | i | -24% | -18 | 5.8µM* | 4%
Cc1cc(C)c(S(=O)(=O)n2ccc3ccccc32)c(C)c1 | ? | i | -1% | 15 | 19% | 40µM*
COc1cccc(CNC(=O)Cc2csc3ccccc23)c1OC | / | / | / | / | / | -1%
CCCCC[C@H](O)/C=C/[C@H]1C=CC(=O)[C@@H]1C/C=C\CCCC(=O)O | 21% | / | / | / | -1% | /
CCOc1ccccc1NC(=O)Cn1c(=O)n(CCCC(=O)NCCOC)c(=O)c2cc(OC)c(OC)cc21 | / | i | -9% | / | / | 2%
CCCCCCSc1ccc(-c2nc3ccc(C)cn3c2NCc2ccccc2)cc1 | ? | ? | -3% | -110*! | -2%[9.22 µM] | 3%
CC(OC(=O)c1nc(Cl)ccc1Cl)C(=O)Nc1ccc2c(c1)OCCO2 (stereo unspecified) | 1.6µM* | i | 6% | 24 | -37% | -3%
CC1(C)Cc2c(ccc3ccccc23)/C(=C/C(=O)N2CCCCC2)N1 | ? | i | -37% | -62* | ? | ?
CCC(C)NC(=O)CSc1nc2n[nH]c(C)c2c(=N)n1-c1cc(Cl)ccc1C (stereo unspecified) | / | ? | -25% | / | / | 2%
COc1cccc(CC2(CO)CCCN(C/C=C/c3ccccc3OC)C2)c1 (stereo unspecified) | 8% | i | / | -5 | 12% | 5%
Cc1nc2sc(C(N)=O)c(N)c2c(-c2ccc(Br)cc2)c1C(=O)Nc1ccc(Cl)cc1 | / | ? | 32µM* | / | / | 2%
N#CC(C#N)=c1ccc2c(c1)NC1(CCCCC1)N=2 | ? | / | ? | -104* | 13µM* | 4%
O=C(O)CSC1=NS(=O)(=O)c2ccccc21 | / | / | / | / | / | 8%
CCCCC(NC(=O)Cc1c(C)c2cc3c(-c4ccccc4)coc3c(C)c2oc1=O)C(=O)O (stereo unspecified) | 21µM* | i | -14% | 27 | -4% | 3%
O=S(=O)(Nc1nc2ccccc2nc1Cl)c1ccc2ccccc2c1 | 23µM* | ? | -2% | 27 | 3% | ?
CN1C=CC2=C(C#N)C(N)C(C#N)(C#N)[C@H](c3ccccc3)[C@H]2C1 (stereo partly specified) | 5% | i | -7% | -4 | -3% | 13µM*
O=C1N(c2ccccc2C(F)(F)F)O[C@@]1(c1ccccc1)C1CCCCC1 | 21µM* | i | -38% | -16 | ? | -1%
COc1ccc(CCNC(=O)c2ccc(COc3ccccc3OC)o2)cc1 | 13% | i | / | -21 | -6% | 5%
